Source: the supplement of paper PMC13380429

Experiments:
[1] = test system: Vero E6 infected with SARS-CoV-2; test: morphology score (similarity to uninfected cells); higher = more like uninfected cells; conditions: 24 h
[2] = test system: Vero E6 infected with SARS-CoV-2; test: SARS-CoV-2 infection rate relative to infected DMSO; higher = more infection, active = 60 or less; conditions: 24 h

## O=S(=O)(N[C@H](CO)C(C(F)(F)F)C(F)(F)F)c1ccc(Cl)s1 [begacestat] (10 µM)
[1]
  morphology score: 0.00774
[2]
  SARS-CoV-2 infection rate: 98% (inactive)

## NC1CCN(c2nc3c(cc2F)c(=O)c(C(=O)O)cn3-c2ccc(F)cc2F)C1 (stereo not given) [tosufloxacin] (10 µM)
[1]
  morphology score: -0.115
[2]
  SARS-CoV-2 infection rate: 112% (inactive)

## O=C(Cc1ccc(-c2ccc(OCCN3CCOCC3)cc2)cn1)NCc1ccccc1 (10 µM)
[1]
  morphology score: -0.5
[2]
  SARS-CoV-2 infection rate: 112% (inactive)

## C[C@](O)(COc1ccc(C#N)cc1)C(=O)Nc1ccc(C#N)c(C(F)(F)F)c1 [ostarine] (10 µM)
[1]
  morphology score: 0.0725
[2]
  SARS-CoV-2 infection rate: 112% (inactive)

## c1nc(CC2CCNCC2)c[nH]1 [immepip] (10 µM)
[1]
  morphology score: 0.0471
[2]
  SARS-CoV-2 infection rate: 101% (inactive)

## COc1ccc(CCO[C@@H]2CCCC[C@H]2N2CC[C@@H](O)C2)cc1OC [vernakalant] (10 µM)
[1]
  morphology score: 0.109
[2]
  SARS-CoV-2 infection rate: 110% (inactive)

## CCOC(=O)c1ccc(N2NC(=O)/C(=C/c3ccc([N+](=O)[O-])o3)C2=O)cc1 (10 µM)
[1]
  morphology score: 0.149
[2]
  SARS-CoV-2 infection rate: 85% (inactive)

## OCCN1CCN(CCCN2c3ccccc3Sc3ccc(Cl)cc32)CC1 [perphenazine] (0.833333 µM)
[1]
  morphology score: -0.0186
[2]
  SARS-CoV-2 infection rate: 109% (inactive)

## N[C@H](Cc1ccccc1)C(=O)O [D-phenylalanine] (10 µM)
[1]
  morphology score: 0.0544
[2]
  SARS-CoV-2 infection rate: 104% (inactive)

## C[C@]12C=CC(=O)C=C1CC[C@@H]1[C@@H]2[C@@H](O)C[C@@]2(C)[C@H]1CC[C@]2(O)C(=O)COC(=O)CCC(=O)O [prednisolone-hemisuccinate] (10 µM)
[1]
  morphology score: 0.166
[2]
  SARS-CoV-2 infection rate: 94% (inactive)
